Reference: PubChem BioAssay
Unmarked numbers belong to inactive results. The source made the active and inactive calls. The rule behind the calls is not given here.

Experiment: compounds altering circadian rhythm period length – cell-based, LOPAC library, luminescence reporter (AID 2774);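 note: values are relative to mean of DMSO wells on each plate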
Details: circadian reporter cells, at 7 µM, actives lie on both sides
In the case of `O=C1CC[C@@]2(O)C3Cc4ccc(O)c5c4C2(CCN3CC2CC2)[C@H]1O5` (some centres undefined), the period change is reported as -0.05 h. With `NC(CP(=O)(O)O)C(=O)O` (centres undefined) the period change was -0.025 h. Work on `C[C@]12Cc3cn4c(nc3C=C1CCC1C2CC[C@@]2(C)[C@H]1CC[C@@]2(O)C#N)nc1ccccc14` (some centres undefined) yielded a period change of 0.285 h. For `CC(N)c1cccc(Cl)c1Cl` (centres undefined), the period change was 0.03 h. With `C=CCN1CC[C@]23CCCCC2[C@H]1Cc1ccc(O)cc13` (some centres undefined) the period change was 0.175 h. `COc1ccc2c(c1)C13CCCCC1C(C2)N(C)CC3` (centres undefined) gave a period change of 0 h. Compound `N[C@@]1(C(=O)O)CC[C@@H](C(=O)O)C1` has a period change of -0.105 h. With `C=CCN1C[C@@H](C)N([C@H](c2ccc(C(=O)N(CC)CC)cc2)c2cccc(OC)c2)C[C@@H]1C` the period change was 0 h. In the case of `N#CC(=Cc1ccc(O)c(O)c1)C(N)=S`, the period change is reported as -0.06 h. In the case of `CCNC(=O)[C@H]1O[C@@H](n2cnc3c(N)ncnc32)C(O)[C@H]1O` (some centres undefined), the period change is reported as -0.025 h. `C[C@@H]1O[C@H](C[N+](C)(C)C)C[C@H]1O` showed a period change of -0.03 h. In the case of `c1ccc2cc(CC3=NCCN3)ccc2c1`, the period change is reported as 0.04 h. `C=CCN1CCC23c4c5ccc(O)c4O[C@H]2C(=O)CC[C@@]3(O)C1C5` (some centres undefined) showed a period change of -0.035 h. For `CCCCCCCCCCCCCC(=O)O[C@@H]1[C@@H](C)[C@@]2(O)[C@@H](C=C(CO)C[C@@]3(O)C(=O)C(C)=C[C@@H]23)C2C(C)(C)[C@@]21OC(C)=O` (some centres undefined), the period change was -1.74 h (active).
